Sampled rows, rich in hits. Any-hit rate of the full collection: about 2.4%.
D2 antag – antagonists of human D2 dopamine receptor. HEK293 TREx D2 cells, calcium flux, dopamine EC80. inhibition, % at 10 µM. 340,000 compounds, 2% hits. AID 485344; in the data active = inhibition above about 30%; inactive = below that, where a call was filed
Target sequence (P14416 whole entry, looked up): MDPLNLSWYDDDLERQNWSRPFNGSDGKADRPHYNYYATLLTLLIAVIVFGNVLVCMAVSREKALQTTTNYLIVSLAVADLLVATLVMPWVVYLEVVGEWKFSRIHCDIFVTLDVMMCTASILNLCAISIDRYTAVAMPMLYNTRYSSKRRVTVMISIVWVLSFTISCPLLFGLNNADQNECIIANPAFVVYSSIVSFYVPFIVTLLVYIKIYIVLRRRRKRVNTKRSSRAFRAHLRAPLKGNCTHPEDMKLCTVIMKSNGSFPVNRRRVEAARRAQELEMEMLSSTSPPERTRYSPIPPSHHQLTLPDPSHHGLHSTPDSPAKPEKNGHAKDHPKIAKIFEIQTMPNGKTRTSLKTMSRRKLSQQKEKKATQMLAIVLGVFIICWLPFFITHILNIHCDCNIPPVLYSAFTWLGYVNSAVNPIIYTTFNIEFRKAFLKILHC
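Tetracycline-induced HEK293 TREx cells expressing D2 receptor forced-coupled to calcium signalling, loaded with no-wash calcium dye. Compounds added and calcium flux read 180 s, then dopamine added at EC80 and read a further 180 s.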
D2 ag-1 – D2 dopamine receptor (human) agonism; HEK293 T-REx D2 cells, calcium flux agonist mode; activation, % at 2 µM; 340,000 compounds, 0.53% hits;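 active = activation over 3 SD above normal in the single-dose calcium agonist read, cut at about 30% in these data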
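Tetracycline-induced HEK293 T-REx cells with force-coupled D2 receptor, plated overnight at 30 C, loaded with no-wash calcium dye. After a 10 s baseline, compound was pin-added and calcium flux read kinetically for 180 s; calcium rises flagged agonists.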
D2 PAM-1 – positively modulates the human D2 dopamine receptor allosterically | HEK293 T-REx D2, calcium flux, EC20 dopamine potentiation | P14416 | 340,000 compounds, 0.34% hits | potentiation, % at 10 µM;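 active = potentiation over 3 SD above the plate norm, cut at about 30% in these data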
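Potentiation of an EC20 dopamine calcium response is measured in a force-coupled, tetracycline-inducible Hek293 Trex D2 line. Compound-only kinetic reads over 180 s flag agonists before dopamine addition.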
D2 PAM-2 – positive allosteric modulators of human D2 dopamine receptor; AID 624464; potentiation, % (test concentration not listed); DiscoveRx D2 beta-arrestin cells, luminescence, 90 min; 100% = 57 uM dopamine signal; P14416; 360,000 compounds, 0.23% hits; in the data active = potentiation above about 50%; inconclusive = mostly about 30% to 49%
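PathHunter D2 cells, attached overnight at 37 deg C, received compound in DMSO plus dopamine at EC20 (50 nM final) for 90 min at 37 deg C. Beta-arrestin recruitment was read as luminescence after 1 h with detection reagent at ambient temperature.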
D2 ag-2 – agonists of human D2 dopamine receptor (beta-arrestin); AID 624465; activation, % (test concentration not listed); 360,000 compounds, 0.084% hits; DiscoveRx PathHunter D2 beta-arrestin, luminescence, 90 min; 100% = 57 uM dopamine signal; in the data active = activation above about 40%; inconclusive = between about 15% and that limit
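DiscoveRx PathHunter D2 beta-arrestin cells (2,100/well) attached overnight, then compound-stimulated 90 min at 37 C in HBSS/10 mM HEPES/0.1% Tween-20 buffer; beta-galactosidase complementation read by luminescence after 1 h at ambient temperature. Dopamine 57 uM final (EC100) as control.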
Numbers stand for hits; – = inactive; ? = inconclusive; · = not tested or not shown.

SMILES	D2 antag	D2 ag-1	D2 PAM-1	D2 PAM-2	D2 ag-2
O=C(NCCCc1ccccc1)c1cc(COc2ccc(F)cc2Cl)on1	–	–	–	–	–
CCN1CCN(C(=O)C2c3cc(OC)c(OC)cc3C(=O)N(C)C2c2ccc(SC)cc2)CC1 (stereo not drawn)	–	–	46	–	–
CCOC(=O)CNC(=O)Nc1cc(C(=O)NCc2ccc(C(C)C)cc2)ccc1N1CCCC1	·	–	–	·	·
COC(=O)/C(=C/c1ccc(OC)cc1)NC(=O)c1ccco1	–	–	–	–	–
O=[N+]([O-])c1ccc(-n2nnnc2-c2ccccc2)c([N+](=O)[O-])c1	–	–	–	86	?
COc1ccc(-c2nc3ccc([N+](=O)[O-])cc3[nH]2)cc1	–	–	–	–	–
CCOC(=O)c1[nH]c(C)c(C(=O)NCc2ccccc2Cl)c1C	·	·	–	·	·
Clc1ccc2c(c1)CCc1cccnc1C2=C1CCNCC1	30	·	·	·	·
CCCOc1ccc(Oc2nc(NC)nc(N3CCOCC3)n2)nn1	·	–	–	·	·
COc1ccccc1N/C(N)=N/c1nc(C)cc(C)n1	–	–	–	–	–
COc1ccc(Cc2nnc(NC(=O)c3ccc(OC)c(OC)c3)s2)cc1OC	–	–	–	–	–
O=C(NCc1ccc(F)cc1)c1ccc(CSc2nc3ccncc3n2Cc2ccc(F)cc2)cc1	·	–	–	·	·
CC(c1n[nH]c(=S)n1-c1ccccc1)N1CCCCC1 (stereo not drawn)	71	–	–	–	–
O=C(NCCNc1ccc([N+](=O)[O-])cc1)c1ccccc1Br	–	–	34.1	–	–
Cc1ccc(C)c(N2CCN(C(=O)c3ccc(-c4nc(COc5ccccc5)c(C)o4)cc3)CC2)c1	·	–	–	·	·
COc1ccc2c(=O)c3c(=O)n(CCc4ccccc4)c(C)nc3oc2c1	·	·	·	–	–
O=S(=O)(NCCc1csc(-c2cccnc2)n1)c1cccc(F)c1	–	–	–	–	–
Nc1ccc(N(CCO)CCO)cc1	–	–	–	63.9	?
CCCN1C=CC(=CC=C(C#N)C#N)C=C1	–	–	–	–	–
CC(=O)NS(=O)(=O)c1ccc(NC(=O)c2cc(-c3cccs3)nc3ccccc23)cc1	–	37	–	–	–
COc1cccc(OC)c1Oc1ccc(C(F)(F)F)cn1	66	–	–	–	–
OCCN(Cc1ccccc1)Cc1ccccc1O	–	–	–	–	–
O=C(CCCc1ccccc1)Nc1ccnn1C1CCN(Cc2ccccc2)CC1	41	–	–	–	–
CCOc1ccc(-c2nc(CSCC(=O)NC3CCN(Cc4ccccc4)CC3)c(C)o2)cc1	·	·	·	–	–
COc1cccc(Oc2nc(-c3ccccc3O)nc3ccccc23)c1	43	–	–	–	–
SMILES	D2 antag	D2 ag-1	D2 PAM-1	D2 PAM-2	D2 ag-2
O=C1c2ccccc2NC(c2ccco2)N1NS(=O)(=O)c1ccccc1 (stereo not drawn)	33	–	–	–	–
COC(=O)CCC(=O)OC1(C)C(=O)C=C2C=C(C3CC3)N(CC3CC3)C=C2C1=O (stereo not drawn)	–	–	–	–	–
Cc1ccccc1N1CCN(Cc2c[nH]c3ccccc23)CC1	40	–	–	–	–
CCOc1ccc(NC(=O)CN(C)C(=O)CN2C(=O)c3ccc([N+](=O)[O-])cc3C2=O)cc1OCC	–	–	–	57	–
COc1ccc(-n2nc([N+](=O)[O-])c(=NCc3ccco3)n2O)cc1	–	–	–	?	?
COc1ccccc1OCC(=O)NNC(=O)c1cccs1	–	–	–	–	–
Cn1cccc1-c1cc(C(=O)N/N=C/c2ccc([N+](=O)[O-])cc2)[nH]n1	–	–	–	–	–
CCn1nnnc1-c1ccc(OC)c(S(=O)(=O)Nc2ccc(OC)cc2)c1	36	–	–	–	–
C1=CC2c3ccccc3NC(c3ccncc3)C2C1 (stereo not drawn)	–	–	–	70	–
Cc1nc(N)sc1C(=O)N/N=C/c1ccccc1[N+](=O)[O-]	33	–	–	·	·
COc1ccccc1N1CCN(C(=S)Nc2ccc(F)cc2)CC1	–	–	–	–	–
COc1cccc(-c2ncc3ccccc3c2COC(=O)N(C)C)c1	–	–	–	–	–
